TRb SRC2 PPI = disrupts binding of human TR beta to SRC2. P10828. TRbeta-SRC2 peptide binding, fluorescence polarization; receptor liganded with 1 µM T3. Potency, µM (doses to about 106 µM), actives largely listed as inhibitors. 280,000 tested, 0.065% active; further: nearly all actives have a fitted effect of over 50% in size
Target sequence (P10828 whole entry, looked up): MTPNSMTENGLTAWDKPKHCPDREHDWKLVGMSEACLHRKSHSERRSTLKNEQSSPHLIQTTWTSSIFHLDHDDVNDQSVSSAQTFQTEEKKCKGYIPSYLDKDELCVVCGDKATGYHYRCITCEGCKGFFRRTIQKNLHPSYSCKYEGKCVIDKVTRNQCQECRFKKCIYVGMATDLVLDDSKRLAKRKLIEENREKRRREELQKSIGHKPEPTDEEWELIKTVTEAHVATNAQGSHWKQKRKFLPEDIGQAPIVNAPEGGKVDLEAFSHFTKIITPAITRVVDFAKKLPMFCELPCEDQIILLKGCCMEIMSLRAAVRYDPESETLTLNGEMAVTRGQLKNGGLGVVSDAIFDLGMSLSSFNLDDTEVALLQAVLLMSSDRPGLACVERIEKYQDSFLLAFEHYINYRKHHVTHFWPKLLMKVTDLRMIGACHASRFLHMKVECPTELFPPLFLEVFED
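Human TRb LBD (0.6 uM) plus Texas Red-labeled SRC2 peptide (20 nM), 1uM T3, 5% DMSO, 5 hr at ambient temperature. Decreased polarization (555/632 nm) flags inhibition; data normalized to free and bound peptide controls.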
TexasRed fluor = counter-screen for TRb-SRC2 inhibitors: fluorescence interference; TRb/SRC2 Texas Red total fluorescence interference; 280,000 tested, 0.29% active; AID 1479; Potency, µM (series often up to 106 µM); active means well fitted curve in either direction with a large enough effect; inconclusive means small, poorly fitted or top-dose-only effect
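Human TRb ligand-binding domain at 0.6 uM with 20 nM Texas Red SRC2 peptide in Tris buffer containing 1 uM T3 and 5% DMSO, incubated with compound 5 h at ambient temperature. Total fluorescence (555/632 nm) calculated as parallel + 2 × perpendicular.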
Tau ThT inhib = blocks human tau fibril formation measured by thioflavin T. P10636. recombinant tau K18 P301L, heparin-induced fibrillization, ThT fluorescence. Potency, µM (titrated, usually from 57.4 µM), actives largely listed as inhibitors. 270,000 tested, 2.1% active; further: nearly all actives have a fitted effect of over 55% in size
Target sequence (P10636 561-689 P618L limits assumed): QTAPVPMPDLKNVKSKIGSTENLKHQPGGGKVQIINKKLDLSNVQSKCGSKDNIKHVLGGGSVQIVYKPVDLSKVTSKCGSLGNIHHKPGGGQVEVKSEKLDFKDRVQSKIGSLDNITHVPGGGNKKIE
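Fibril formation assay: tau K18 P301L at 15 uM with trace Alexa 594 label, heparin inducer 20 uM, pH 7 sodium acetate buffer, 37 C for 6 hr; endpoint ThT signal.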
Tau FP inhib = inhibitors of human tau fibril formation. P10636. K18 P301L tau heparin fibrillization, Alexa594 FP, 6 h. Potency, µM (doses to about 57.7 µM), hits mostly inhibitors. 280,000 tested, 0.39% active. AID 1468; further: nearly all actives have a fitted effect of over 55% in size
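Heparin (20 uM) drove fibril formation of recombinant tau K18 P301L, 15 uM unlabeled with 0.24 uM Alexa 594 label, for 6 hr at 37 C in 100 mM sodium acetate pH 7. Fluorescence polarization (555/632 nm) read 1 hr after 30 uM ThT.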
Tau fluor counter = counter-screen for tau fibril formation inhibitors; tau K18 P301L (four-repeat tau fragment) Alexa594 fluorescence, heparin fibrillization; Potency, µM (doses to about 57.7 µM); 280,000 tested, 0.93% active; AID 1463; further: nearly all actives have a fitted effect of over 55% in size
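Human K18 P301L tau (15 uM unlabeled plus 0.24 uM Alexa 594-labeled, final) in 100 mM sodium acetate pH 7 was mixed with compound and 20 uM heparin and incubated 6 hr at 37 C.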
Numbers stand for hits; [ ] = remark or other dose. A selection: hits, their analogues and other compounds. The true share with any hit is near 3%. Unless noted, the call rests on the fitted dose curve; in most records, active means well fitted curve in the direction sought with a large enough effect; inconclusive means small, poorly fitted or top-dose-only effect, or another doubt; inactive means no such curve, though single readings can be large; an effect the other way counts as inactive or inconclusive.

`CC(C)c1ccc(CNc2ccc(N3CCOCC3)cc2)cc1` gave TRb SRC2 PPI inactive, TexasRed fluor inactive, Tau ThT inhib inconclusive, Tau FP inhib inactive and Tau fluor counter inconclusive.
CCOC(=O)c1sc2cc([N+](=O)[O-])cc(SCCO)c2c1N was read as TRb SRC2 PPI inactive, TexasRed fluor inactive, Tau ThT inhib 2.2µM, Tau FP inhib inactive and Tau fluor counter inactive.
Screening O=C(CCCOc1ccc(Cl)cc1Cl)N/N=C/c1ccccc1O returned TRb SRC2 PPI inactive, TexasRed fluor 32µM[quencher], Tau ThT inhib inactive, Tau FP inhib inactive and Tau fluor counter inactive.
Screening O=C(CCCN1C(=O)/C(=C\c2cccs2)SC1=S)Nc1ccc(C(=O)O)cc1 returned TRb SRC2 PPI inactive, TexasRed fluor inactive, Tau ThT inhib inconclusive, Tau FP inhib inactive and Tau fluor counter inactive.
`CC1=CC2=C(OC1N(C)C)c1cccc3cccc(c13)C2=O` (stereo unspecified) gave TRb SRC2 PPI 39.8µM, TexasRed fluor inactive, Tau ThT inhib 20µM, Tau FP inhib inconclusive and Tau fluor counter inactive.
CCC1=NN2C(=N)/C(=C\c3ccc(SCc4ccco4)o3)C(=O)N=C2S1 was read as TRb SRC2 PPI inactive, TexasRed fluor inconclusive, Tau ThT inhib 10µM, Tau FP inhib inactive and Tau fluor counter inactive.
For CC#CCN1c2ccccc2[C@]23C[C@@H](C(=O)OC)N(S(=O)(=O)c4ccc(C(F)(F)F)cc4)C2=NC(C(=O)OC)=C(C(=O)OC)[C@H]13 the results were TRb SRC2 PPI inactive[11.2 µM], TexasRed fluor inactive[11.2 µM], Tau ThT inhib inactive[11.5 µM], Tau FP inhib inactive[11.6 µM] and Tau fluor counter inactive[11.6 µM].
`C=C(C)CSCc1nc2ccccc2[nH]1` gave TRb SRC2 PPI inactive, TexasRed fluor inactive, Tau ThT inhib inactive, Tau FP inhib inactive and Tau fluor counter inactive.
Screening Cc1nnc(SCc2ccccc2)c2cc3sccc3n12 returned TRb SRC2 PPI inactive, TexasRed fluor inactive, Tau ThT inhib 22µM, Tau FP inhib inconclusive and Tau fluor counter inactive.
Cn1cccc1/C=C(\C#N)C(N)=S was read as TRb SRC2 PPI inactive, TexasRed fluor inactive, Tau ThT inhib inconclusive, Tau FP inhib inactive and Tau fluor counter inactive.
`CCc1ccccc1NS(=O)(=O)c1ccc2[nH]cc(C(=O)N(CC)Cc3ccccc3)c(=O)c2c1` gave TRb SRC2 PPI inactive, TexasRed fluor inactive, Tau ThT inhib inactive, Tau FP inhib inactive and Tau fluor counter inactive.
Screening Cc1cccc(NC(=O)Cn2c(=O)n(CCc3c[nH]c4ccccc34)c(=O)c3cccnc32)c1 returned TRb SRC2 PPI inactive, TexasRed fluor inactive, Tau ThT inhib inactive, Tau FP inhib inactive and Tau fluor counter 11µM[quencher].
`O=C(CCl)Nc1ccc(N=Nc2ccccc2)cc1` gave TRb SRC2 PPI inactive, TexasRed fluor inactive, Tau ThT inhib 5µM, Tau FP inhib inactive and Tau fluor counter inconclusive.
For CCC1=Nc2cc(C(=O)NC3CCCC3)ccc2Sc2ccc(Cl)cc21 the results were TRb SRC2 PPI inactive, TexasRed fluor inactive, Tau ThT inhib inactive, Tau FP inhib inconclusive and Tau fluor counter inactive.
`Cc1ncsc1C(=O)N1N=C2/C(=C/c3ccc(N4CCOCC4)cc3)CCCC2C1c1ccc(N2CCOCC2)cc1` (stereo unspecified) gave TRb SRC2 PPI inactive, TexasRed fluor inactive, Tau ThT inhib 14.1µM, Tau FP inhib inactive and Tau fluor counter inactive.
CC1=Nc2ccccc2/C1=C/c1sc(=O)n(CC(=O)N2CCCC2)c1O was read as TRb SRC2 PPI inactive, TexasRed fluor inactive, Tau ThT inhib inactive, Tau FP inhib inactive and Tau fluor counter inconclusive.
O=C1CCC=C1C(O)c1ccccc1 (stereo unspecified) was read as TRb SRC2 PPI inactive, TexasRed fluor inactive, Tau ThT inhib inactive, Tau FP inhib inactive and Tau fluor counter inactive.
For CCOC(=O)C1(C)/C(=N/Nc2cccc(Cl)c2)C(=O)C(=O)N1c1ccccc1 (stereo unspecified) the results were TRb SRC2 PPI inactive, TexasRed fluor inactive, Tau ThT inhib 20µM, Tau FP inhib inactive and Tau fluor counter inactive.
COC(=O)c1ccc2nc(C)c(C)nc2c1 was read as TRb SRC2 PPI inactive, TexasRed fluor inactive, Tau ThT inhib inactive, Tau FP inhib inactive and Tau fluor counter inactive.
C[Si]1(C)O[Si](C)(C)O[Si](C)(C)O[Si](C)(C)O1 was read as TRb SRC2 PPI inactive and TexasRed fluor inactive.
For CN(C)c1ccc(/C=N/NC(=O)c2nonc2N)cc1[N+](=O)[O-] the results were TRb SRC2 PPI inactive, TexasRed fluor inactive, Tau ThT inhib 16µM, Tau FP inhib inactive and Tau fluor counter inactive.
Screening CCOc1ccc(NC(=O)CC2Nc3ccccc3NC2=O)cc1 (stereo unspecified) returned TRb SRC2 PPI inactive, TexasRed fluor inactive, Tau ThT inhib inconclusive, Tau FP inhib inactive and Tau fluor counter inactive.
`CC(=O)N[C@@H](C(=O)O)C(C)(C)SN=O` gave TRb SRC2 PPI inactive, TexasRed fluor inactive, Tau ThT inhib 28.2µM, Tau FP inhib inconclusive and Tau fluor counter inactive.
`CCN(CC)c1ccc(C=C2C(=O)OC(c3ccccc3)OC2=O)cc1` (stereo unspecified) gave TRb SRC2 PPI inactive, TexasRed fluor inactive, Tau ThT inhib inactive, Tau FP inhib inactive and Tau fluor counter inactive.
CC(C)C[C@@H](CC(=O)N[C@@H](CCC(=O)O)CC(=O)O)NC(=O)[C@@H]1CNCC[C@H]1NC(=O)C[C@H](CCCN)NC(=O)C[C@H](Cc1ccccc1)NC(=O)[C@@H]1CCCC[C@H]1N was read as TRb SRC2 PPI inactive, TexasRed fluor inactive, Tau ThT inhib inactive, Tau FP inhib inactive and Tau fluor counter inactive.
Screening Cc1nn(CCCC(=O)Nc2cccc(F)c2)c(=O)c2c1sc1ccccc12 returned TRb SRC2 PPI inactive, TexasRed fluor inactive, Tau ThT inhib inconclusive, Tau FP inhib inactive and Tau fluor counter inconclusive.
CCn1c(C)nc2cc(C(=O)N/N=C(\C)c3ccc(N4CCOCC4)cc3)ccc21 was read as TRb SRC2 PPI inactive, TexasRed fluor inactive, Tau ThT inhib inconclusive, Tau FP inhib inactive and Tau fluor counter inactive.

Screening results from PubChem BioAssay.
